Experimental findings from PubChem BioAssay (Tox21) are described below.

Several values for one entry are separate records, joined by “and”; a condition that tells them apart may be missing. Equal values may be shown once. Records with an inconclusive call do not appear. Entries that show only a call come without a potency. A number with no mark means an inactive call. Activity calls are given as the source filed them. The rule behind the calls is not given here.
Potency is the fitted concentration of half-maximal effect.

The nature of the test: qHTS assay to identify small molecule antagonists of the estrogen related receptor signaling pathway with the pleiotropic PPARgamma coactivator (PGC) from Tox21 10K library (AID 1224841). Note: actives are mostly falling curves and most rising ones were filed inactive; nearly all actives have a fitted effect of over 50% in size. Particulars: PGC/ERR reporter cell line, ONE-Glo luciferase, 18 h; series mostly up to 92.4 µM. Put shortly: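 One-Glo luminescence, measured after half an hour at room temperature, quantified reporter output of PGC/ERR cells. These had been plated at 2,000 per well, incubated 6 h, dosed with compounds in DMSO, then kept 18 h at 37 C.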
For orientation: In qHTS, concentration-response curves come from the screen itself.
Consider `CCN1CCC2(CC1)COc1cc3c(cc12)N(C(=O)c1ccc(-c2ccc(-c4nnc(C)o4)cc2C)cc1)CC3`, for which the Potency is 7.96 µM (active).
With `O=NN(CCO)CCO`, the Potency entry was “inactive”.
On the same count and under the same terms, in the case of `CCN(CC)Cc1nccn1-c1ccc([N+](=O)[O-])cc1C(=O)c1ccccc1Cl` it was “inactive”; in that of `Nc1ccc(Cl)cc1C(=O)c1ccccc1F`, “inactive”; in that of `CCc1cccc(C)c1N(C(=O)CCl)[C@@H](C)COC`, 30.6 µM (active).
In the case of `CC(C)N(C(=O)CCl)c1ccccc1`, the Potency was 9.69 µM (active) and 6.11 µM (active).
As for `Oc1cc(Cl)c(Cl)c(Cl)c1Cl`, the Potency was 21.2 µM (active).
Regarding `Fc1ccc(C(OCCN2CCN(CCCc3ccccc3)CC2)c2ccc(F)cc2)cc1`, the Potency was 11.9 µM (active).
Turning to `COC(=O)N(OC)c1ccccc1COc1ccn(-c2ccc(Cl)cc2)n1`, the Potency was 0.486 µM (active).
`COc1nc(C)nc(NC(=O)NS(=O)(=O)c2ccccc2Cl)n1`: the Potency result was “inactive”.
Regarding `CNC(=O)Oc1cc(C)cc(C(C)C)c1`, the Potency entry was “inactive”.
Turning to `ClCBr`, the Potency result is “inactive”.
On the same count and under the same terms, in the case of `c1ccc(N=NNc2ccccc2)cc1` it was “inactive”.
As to `CCC[CH2][Sn]([CH2]CCC)([CH2]CCC)[O][Sn]([CH2]CCC)([CH2]CCC)[CH2]CCC`, the activity, negative = inhibition was 332% [at 8.39 µM].
As to `COP(=O)(OC)Oc1ccc([N+](=O)[O-])cc1`, the Potency was 21.7 µM (active).
Same read-out and setting: in the case of `CCCCN(CCCC)C(=S)S` it was “inactive”; in that of `O=[N+]([O-])c1ccccc1-c1ccccc1`, “inactive”.
Same read-out and setting: next, `COP(=S)(OC)Oc1nc(Cl)c(Cl)cc1Cl`: “inactive”.
